Shown is part of a subset that was picked to be rich in hits.
Tgondii IFNg: T. gondii growth inhibition under IFN-gamma; Toxoplasma gondii growth in IFN-gamma-treated host cells; stronger effect = lower value; activity change, negative = inhibition, % (concentration not given with the values); hit rate 3.8% among 69,000; AID 1259416; in the data active = activity change below about -70%, passing the limit was not always enough;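 note: host cells are HeLa cells infected with Toxoplasma gondii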
An asterisk follows results filed as active; i = inactive; ! = not active in a repeat.

SMILES	Tgondii IFNg
Cn1c(=O)[nH]cc(CC(=O)N2CCCC(Nc3ccc(F)c(F)c3)C2)c1=O (centres undefined)	1
CC(NC(=O)Cc1cc(F)cc(F)c1)C(=O)NC(C(=O)OC(C)(C)C)c1ccccc1 (centres undefined)	18
COc1ccccc1OCC(=O)NCCc1csc(-c2cccc(F)c2)n1	48
Cc1ccsc1[C@@H]1CCN(C(=O)c2ccc(-n3cnnc3)cc2)C[C@H]1O	-81*
Cn1ccc2c(-c3cccc(=O)[nH]3)ccnc21	33
CN1CC2(CCCN(S(=O)(=O)c3cc(F)c(F)cc3F)CC2)OC1=O (centres undefined)	24
CSc1ccc(NC(=O)N2CCC(c3nc(C(=O)N4CCCC4)c(C)o3)CC2)cc1	-84*
O=C(Nc1ccc(NS(=O)(=O)c2ccc(Oc3ccccc3)cc2)cc1)c1ccccc1	4
Cc1ccc(S(=O)(=O)Nc2ccc3c(c2)C(=O)N([C@H](C)CO)C[C@@H](C)[C@@H](CN(C)Cc2ccc(C(F)(F)F)cc2)O3)cc1	8
O=C(Nc1ccc(C(F)(F)F)cc1)N[C@@H]1C=C[C@@H](CC(=O)N2CCCCC2)O[C@H]1CO	-29
COc1ccc(-c2nc(NC3CC3)c3ccccc3n2)cc1	-48
CC(c1cc2ccccc2s1)N(O)C(N)=O (centres undefined)	-68
COC(=O)c1ccc(CSc2ccccc2N)o1	69
Cc1cnn(Cc2nc(-c3ccc(NC(=O)c4ccccc4Cl)cc3)oc2C)c1	-84*
O=C(C[C@@H]1CC[C@H]2[C@@H](COC[C@@H](O)CN2Cc2nccs2)O1)N1CCC(Cc2ccccc2)CC1	-4
C[C@@H]1CN([C@@H](C)CO)S(=O)(=O)c2ccc(C#Cc3cccc(F)c3)cc2O[C@@H]1CN(C)S(=O)(=O)c1cn(C)cn1	32
c1ccc(-c2nnc(-c3nc(NCc4ccco4)c4ccccc4n3)o2)cc1	i
COc1ccc(Oc2cccc(Cl)c2CNC(=O)CSCC(=O)O)cc1	31
Cc1nc(CC(=O)N2CCCC2c2ccc3c(NCc4ccccc4)n[nH]c3n2)cs1 (centres undefined)	-76*
Cc1cc(C)cc(NC(=O)C(=O)NCCc2csc(-c3ccc(Cl)cc3)n2)c1	-35
O=C(NCCc1csc(-c2cccc(F)c2)n1)c1ccc(F)cc1	-62
Cc1cc(C)n(Cc2nc(-c3ccc(NC(=O)c4ccc(Cl)cc4)cc3)oc2C)n1	2
COc1cc(=O)[nH]c(SCC(=O)Nc2ccc(Cl)cn2)n1	-21
Cc1cccc(-c2cc3nc(C)cc(=O)n3[nH]2)c1	-21
CCN(CC)CCn1ccnc1-c1cccc(O)c1	-47
SMILES	Tgondii IFNg
Cc1cccc(-c2nc(Cn3nnc(C(=O)NCc4ccc5c(c4)OCO5)c3C)c(C)o2)c1	-95*
CC(=O)N1[C@H](CO)[C@H]2c3ccccc3N(S(=O)(=O)c3ccccc3C)C[C@H]21	1
Cn1cc(C(=O)N2CC[C@@H]3[C@H]2CCN3Cc2cccs2)cn1	-9
CCN1C(=O)CCc2cc(NS(=O)(=O)Cc3cccc(Cl)c3)ccc21	-34
CC(=O)[C@H]1CC[C@H]2[C@@H]3CC=C4C[C@@H](O)CC[C@]4(C)[C@H]3CC[C@]12C	-74*
COC(=O)c1c(C)nn(-c2ccccc2)c1-c1cc(C)on1	-1
O=c1[nH]c(=O)n([C@H]2C[C@H](O)[C@@H](CO)O2)cc1C(F)(F)F	-77*!
C[C@@H]1CN([C@@H](C)CO)S(=O)(=O)c2ccc(C#CC3(O)CCCC3)cc2O[C@H]1CN(C)C(=O)Nc1cccc(F)c1	-92*
Cn1ncc(Cl)c1-c1cc(C(=O)N[C@H](CN)Cc2cccc(F)c2)sc1Cl	-85*
CC(=O)N1CCC(C(=O)NCc2ccccc2)(N(Cc2ccccc2C)C(=O)c2ccc(C)cc2)CC1	36
COCCn1cnc2nnc3ccc(C(=O)Cc4ccccn4)cc3c21	-39
O=C(CCSc1ccc2c(c1)OCCO2)NCc1cnc2ccccc2c1	-17
O=S(=O)(Cc1ccccc1)N1CCC2(CCN(Cc3ccc(Cl)cc3)C2)C1 (centres undefined)	-5
N#C[C@@H]1[C@H](c2ccccc2-c2cccc(F)c2)[C@H](CO)N1S(=O)(=O)c1cccc(F)c1	9
COCCNC(=O)C[C@@H]1CC[C@H]2[C@@H](COc3ccc(NC(=O)Nc4cccc(F)c4)cc3C(=O)N2C)O1	4
Cn1c(=O)c(-c2nc(-c3ccccc3)no2)c(O)c2cc(F)ccc21	24
CNC(=O)c1cc(=O)n(CC(=O)Nc2cc(OC)cc(OC)c2)c2ccccc12	2
CCn1nc(C(C)C)cc1C(=O)NC(C)C1CC2CCC1C2 (centres undefined)	-4
COc1ccc(CN2C[C@@H]3CCN(C(=O)c4ccn[nH]4)CC[C@H]3S2(=O)=O)cc1	-2
CN(C)CCN1C(=O)CCC2C1CCN2C(=O)Cc1cccc(F)c1 (centres undefined)	10
COc1ccccc1C(=O)NCCc1sc(-c2ccc(F)cc2)nc1C	-107*
Cn1c(=O)c2c(nc(CN3CCc4ccccc4C3)n2Cc2ccccc2F)n(C)c1=O	-79*
CCCCNc1nc(-c2ccc(OC)cc2)nc2ccccc12	-59
Cc1nnc(SCC(=O)N2CCc3[nH]c4ccc(F)cc4c3C2)o1	-7
C[C@@H]1CN([C@@H](C)CO)C(=O)c2cc(NC(=O)C3CCCCC3)ccc2O[C@H]1CN(C)C(=O)Nc1ccc(C(F)(F)F)cc1	-11
SMILES	Tgondii IFNg
CCOC(=O)CSC1=Nc2ccccc2C2=NC(CC(=O)NCCc3ccccc3)C(=O)N12 (centres undefined)	25
Cc1noc(C)c1NC(=O)N(C)C[C@H]1Oc2ccc(NC(=O)Cc3cn(C)c4ccccc34)cc2CC(=O)N([C@H](C)CO)C[C@@H]1C	3
CC(C)(C(=O)NCC(F)(F)C(F)(F)F)C(=O)N[C@@H]1C(=O)Nc2ccccc2-c2ccccc21	-89*
COc1ccc(C(=O)N2CCOC(C(F)(F)F)C2)c(OC)c1OC (centres undefined)	-3
COCCn1c(-c2ccc(OC)cc2)cnc1SCC(=O)Nc1ccc(C)c(Cl)c1	-90*
O=C(c1cccc(F)c1)N1CC(=O)N2[C@@H](CO)[C@H](c3ccc(C4=CCCCC4)cc3)[C@@H]2C1	-8
Cc1cnc(C)c(-c2cc(N)nc3[nH]ccc23)n1	196
CN(C(=O)c1ccsc1)C(Cc1ccccc1)C1CCN(C(=O)C2=CCCC2)CC1 (centres undefined)	-8
CCCC(=O)N[C@@H]1c2ccccc2[C@@H]2CN(C(C)=O)C[C@@H]12	9
Cc1cnn(Cc2nc(-c3ccc(NC(=O)c4sccc4C)cc3)oc2C)c1	-51
CCS(=O)(=O)Nc1ccc2c(c1)C(=O)N(C)C[C@@H](OC)[C@@H](C)CN(C(=O)c1ccc3c(c1)OCO3)[C@@H](C)CO2	138
CN(Cc1ncc[nH]1)C(=O)c1cnc(-c2ccccc2)nc1	3
O=C(Cc1ccc2c(c1)CCCO2)Nc1ccccc1OCCc1ccccn1	8
CCN1CCC2(CC1)OC(=O)C(C)=C2C(=O)N1CCN(c2cccc(OC)c2)CC1	153
COc1ccc(F)cc1S(=O)(=O)NC1CC(C)(C)NC(C)(C)C1	25
O=S(=O)(N1CCCC1)N1CCC(O)(c2ccccc2)C2CCCCC21 (centres undefined)	7
O=C(c1ccncc1)N1CCc2c([nH]c3ccccc23)C1c1ccccc1 (centres undefined)	337
CC(C)n1nc(COCCN(C)C)c2c1CN(C(=O)NC1CC1)CC2	4
COc1ccc2cc(-c3cc(-c4cc(Cl)cc(Cl)c4)nn3[C@@H](C)c3ccc(C(=O)NCCC(=O)O)cc3)ccc2c1	-73*
OCC(O)CN1CCN(c2ccccc2)CC1 (centres undefined)	-5
CO[C@@H]1CN(C)C(=O)c2ccc(NC(=O)Nc3ccccc3Cl)cc2OC[C@@H](C)NC[C@@H]1C	-57
CCOc1ccc(-c2nc(CN3CCN(C(=O)Nc4cc(OC)ccc4OC)CC3)c(C)o2)cc1	2
COc1c(C)cc(-c2cncc(C(N)=O)c2)cc1C	-5
CS(=O)(=O)NC[C@@]12COC[C@@H]1CN(Cc1ccc3c(c1)OCO3)C2	-8
CC(C)Nc1nc2c(cc1C(=O)N1CCCC1)CCN(c1ncc(F)cn1)CC2	-7
Cn1cnc2c(NCc3ccccc3)nc(NCCO)nc21	7

High-throughput results from PubChem.
